KB-V1 MDR tox: KB-V1 MDR subline cytotoxicity; KB-V1 MDR cells viability, CellTiter-Glo, 72 h; Potency, µM (top dose mostly 46.1 µM), most hits filed as cytotoxic; actives 3.4% (n = 400,000); AID 1347076; also: nearly all actives have a fitted effect of over 60% in size
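Compound-treated KB-V1 multidrug-resistant cells, 72 h, 37 degrees C; viability by CellTiter-Glo. Fitted qHTS curves give the values.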
ELG1 repair inh: inhibitors of ELG1-dependent DNA repair in HEK293T cells | HEK293T ELG1-luciferase reporter, luminescence, 16 h; DNA damage induced by 5-fluorouridine | Potency, µM (highest dose often 46.1 µM), actives largely listed as inhibitors | actives 2.3% (n = 330,000); also: nearly all actives have a fitted effect of over 55% in size
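Luminescence from the luciferase reporter, measured 30 min after ONE-Glo reagent at room temperature, was the read-out. Beforehand, 2,000 cells per well were exposed for 16 hr at 37 °C to 5-fluorouridine together with compound or vehicle.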
MCF10A rerep: DNA re-replication induction in MCF 10a cells; MCF 10A DNA re-replication, Hoechst nuclear intensity, 48 h; Potency, µM (series often up to 46.1 µM), usual class: activators; actives 2.9% (n = 350,000); AID 624296; also: nearly all actives have a fitted effect of over 50% in size
KB-3-1 cytotox: kills parental KB-3-1 adenocarcinoma cells | KB-3-1 viability, CellTiter-Glo ATP luminescence, 72 h | Potency, µM (highest dose often 46.1 µM), hits mostly cytotoxic | actives 1.4% (n = 400,000) | AID 1347075; also: nearly all actives have a fitted effect of over 60% in size
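Parental KB-3-1 viability, qHTS format: 72 h compound exposure, 37 °C; CellTiter-Glo; media-only wells and DMSO plates as controls; concentration-effect fits on corrected data.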
SW480 rerep: induces DNA re-replication in SW480 colon adenocarcinoma cells; Potency, µM (top dose mostly 46.1 µM), usual class: activators; actives 1.8% (n = 340,000); SW480 DNA re-replication, Hoechst DNA content imaging, 48 h; also: nearly all actives have a fitted effect of over 55% in size
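Compounds, transferred as 23 nL by pin tool, were incubated with cells for 48 hr; DNA content per nucleus was then quantified by Hoechst staining and fluorescence plate imaging.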
Of the large screens only hits and unclear results are named; the others gave an inactive call. Sampled rows, rich in hits. Any-hit rate of the full collection: about 8.2%. Calls follow the shape of the dose curve; as a rule, active = well fitted curve in the direction sought with a large enough effect; inconclusive = small, poorly fitted or top-dose-only effect, or another doubt; inactive = no such curve, though single readings can be large; an effect the other way counts as inactive or inconclusive.

CCCOc1ccccc1C1CC(=O)NC(C)=C1C(=O)OCC(C)C (stereo not drawn)	KB-V1 MDR tox inconclusive
COc1ccc(S(=O)(=O)N2CCSC2c2ccccc2)cc1 (stereo not drawn)	KB-V1 MDR tox 23µM, MCF10A rerep inconclusive, KB-3-1 cytotox inconclusive
O=C(Nc1nc(-c2cc3ccccc3o2)cs1)c1ccc(S(=O)(=O)N2CCCC2)cc1	ELG1 repair inh inconclusive, MCF10A rerep inconclusive, SW480 rerep inconclusive
CN(C)C(=O)C1(c2ccccc2)CCN(S(=O)(=O)c2ccccc2)CC1	KB-V1 MDR tox 21µM, ELG1 repair inh inconclusive, KB-3-1 cytotox inconclusive
O=C(NCCc1ccccc1F)C1CC(=O)N(c2ccccc2)C1 (stereo not drawn)	none
Nc1nnnn1-c1cccc([N+](=O)[O-])c1	none (no result: ELG1 repair inh)
Cc1ccc(CNC(=O)COC(=O)c2cc(C)oc2C)cc1	none
CCOc1ccc2nc(Cl)c(CN(C(=O)c3cnccn3)C3CCCC3)cc2c1	KB-V1 MDR tox inconclusive, ELG1 repair inh 15µM, MCF10A rerep inconclusive
O=C(NCc1ccc(F)cc1)C(=O)Nc1ccc2nc3n(c(=O)c2c1)CCCCC3	none (no result: ELG1 repair inh, MCF10A rerep, SW480 rerep)
COc1ccc(N2CCN(CCCn3cnc4c(OC)ncnc43)CC2)cc1	none (no result: ELG1 repair inh, MCF10A rerep, SW480 rerep)
COc1ccc(Nc2ncc3c(n2)CC(c2ccccc2)CC3=O)cc1 (stereo not drawn)	ELG1 repair inh 15µM, MCF10A rerep inconclusive
Cc1ccc2nc(-c3ccccc3)cc(C(=O)Nc3cccnc3)c2c1	KB-V1 MDR tox 2.9µM
COc1ccc(Cl)cc1NC(=O)CN1C(=O)NC(Cc2c[nH]c3ccccc23)C1=O (stereo not drawn)	KB-V1 MDR tox 21µM, ELG1 repair inh inconclusive, KB-3-1 cytotox inconclusive
COc1cc(N(C)C)c(OC)cc1C=C1C=CC=C1	none (no result: ELG1 repair inh, MCF10A rerep, SW480 rerep)
COc1cc(NC(=O)Cn2nc(C(F)(F)F)c(Br)c2C)cc([N+](=O)[O-])c1	KB-V1 MDR tox 18µM, ELG1 repair inh 18µM
CC(=O)Nc1c(Br)cc2c(c1Br)C(=O)c1ccccc1-2	none (no result: ELG1 repair inh)
O=c1oc2c(CN3CCCCC3)c(O)ccc2cc1-c1nc2ccccc2[nH]1	ELG1 repair inh inconclusive
COc1ccc([C@@H]2CC=C(C(=O)O)[C@H](c3ccc(F)cc3)N2S(=O)(=O)c2ccc(Cl)cc2)cc1	none
CSc1nc(Oc2ccc3ccccc3c2)c2sccc2n1	KB-V1 MDR tox inconclusive, MCF10A rerep inconclusive, KB-3-1 cytotox 5.17µM, SW480 rerep 20.6µM
CCOc1cc(CNC2CCCC2)cc(Cl)c1OCc1ccccc1	KB-V1 MDR tox inconclusive, MCF10A rerep inconclusive, KB-3-1 cytotox inconclusive, SW480 rerep inconclusive
CCOC(=O)c1c(NC(=O)COc2ncnc3ccccc23)sc(C(C)=O)c1C	ELG1 repair inh inconclusive, MCF10A rerep inconclusive
CC(=O)Nc1ccc(NC(=O)CSc2nnc(-c3ccc4c(c3)OCO4)o2)cc1	ELG1 repair inh inconclusive
O=C(N/N=C/c1ccc([N+](=O)[O-])o1)c1ccccc1-n1cccc1	KB-V1 MDR tox inconclusive, MCF10A rerep 23µM, KB-3-1 cytotox inconclusive, SW480 rerep 2µM
COC(=O)c1cc2c(ccn2-c2ccc(F)cc2)n1CC(C)C	MCF10A rerep 23µM, SW480 rerep inconclusive
Cc1cc(C)nc(Nc2nc(=O)c3ccccc3s2)n1	KB-V1 MDR tox inconclusive, ELG1 repair inh inconclusive
CC(=O)Oc1ccc2c(=O)c(/C=N/c3cc(=O)[nH]c(=S)[nH]3)coc2c1	none
COc1ccc(C(=O)N(CCc2ccccc2)Cc2ccccc2)c(OC)n1	KB-V1 MDR tox 8.2µM, ELG1 repair inh inconclusive, MCF10A rerep inconclusive, KB-3-1 cytotox inconclusive
CCN(CC)CCNC(=O)c1ccc(NC(=O)c2ccccc2-c2ccc(C(F)(F)F)cc2)cc1	MCF10A rerep 21µM, SW480 rerep inconclusive
CCCC(=O)NCCCCNC(=O)CCC	none
O=C(NCc1cccs1)C1CCCN1C(=O)Nc1ccc(F)cc1 (stereo not drawn)	none
CN(CC(=O)NC(=O)NCc1ccccc1)CC(=O)Nc1ccc(Cl)c(Cl)c1	KB-V1 MDR tox inconclusive, ELG1 repair inh 18µM, MCF10A rerep inconclusive
COc1ccccc1NC(=O)Nc1ccc(Cl)c(S(=O)(=O)Nc2ccccc2OC)c1	ELG1 repair inh inconclusive
O=C(Cc1ccc(OCCCCc2ccccc2)cc1)NO	none (no result: ELG1 repair inh, MCF10A rerep, SW480 rerep)
CC(Oc1ccccc1Cl)C(=O)/C=C/N(C)C (stereo not drawn)	KB-V1 MDR tox inconclusive, MCF10A rerep 18.4µM
COc1ccc(CCNc2ncnc3c2c(C)c(C)n3CCO)cc1OC	ELG1 repair inh 23µM, SW480 rerep inconclusive
O=C(NCc1cccc(C(F)(F)F)c1)c1ccc2nc([C@@H]3O[C@H](CO)[C@@H](O)[C@H]3O)[nH]c2c1	none (no result: ELG1 repair inh, MCF10A rerep, SW480 rerep)
CS(=O)(=O)Nc1ccc(C2=NN(S(=O)(=O)c3ccc(F)cc3)C(c3ccco3)C2)cc1 (stereo not drawn)	ELG1 repair inh inconclusive, MCF10A rerep inconclusive
COc1ccc(-n2c(N)c(C(=O)NCC3CCCO3)c3nc4ccccc4nc32)c(OC)c1 (stereo not drawn)	MCF10A rerep inconclusive, SW480 rerep inconclusive
Cc1ccc(Oc2nc(CN3CCOCC3)nc3sc4c(c23)CCC(C)C4)cc1 (stereo not drawn)	KB-V1 MDR tox inconclusive, ELG1 repair inh 25.9µM, MCF10A rerep inconclusive
N#Cc1ccc(OCC(O)CN2CCC(C(O)(c3ccccc3)c3ccccc3)CC2)cc1 (stereo not drawn)	MCF10A rerep inconclusive, SW480 rerep inconclusive
O=C(CCSc1nnc2scc(-c3ccccc3)n12)Nc1nc(-c2ccccc2)ns1	KB-V1 MDR tox 10µM
CC(/C=N/NC(=O)c1cc(-c2ccc(C)o2)[nH]n1)=C\c1ccccc1	MCF10A rerep 23µM, SW480 rerep 18µM
O=C(NC(=S)Nc1cccc(Cl)c1N1CCCCC1)c1ccc2c(c1)OCCO2	KB-V1 MDR tox 15µM, MCF10A rerep 4.6µM, SW480 rerep inconclusive
COc1ccccc1-c1nc(SCC(=O)NCc2ccc(C)cc2)c2c(=O)n(C)c(=O)n(C)c2n1	KB-V1 MDR tox inconclusive (no result: ELG1 repair inh, MCF10A rerep, SW480 rerep)
Cc1ccc(C(=O)Nc2nc(-c3ccccn3)cs2)cc1S(=O)(=O)N1CCOCC1	KB-V1 MDR tox inconclusive, MCF10A rerep 21µM, SW480 rerep inconclusive
CN(c1ccccc1)S(=O)(=O)c1cccc(NC(=O)COc2cccc([N+](=O)[O-])c2)c1	KB-V1 MDR tox 18µM
CC(CNC(=O)c1ccccc1Cl)c1ccccc1 (stereo not drawn)	ELG1 repair inh inconclusive
Cc1cccc(C2=NC(C(F)(F)F)(C(F)(F)F)c3c(n(-c4ccc(F)cc4)c(=O)[nH]c3=O)N2)c1	KB-V1 MDR tox inconclusive, ELG1 repair inh 9.2µM, MCF10A rerep inconclusive, KB-3-1 cytotox inconclusive, SW480 rerep inconclusive
